Assay results taken from ChEMBL document CHEMBL4513149, “CO-ADD screening of MMV (CH) - MMV compounds” (2021).
Measured potencies and affinities stand elsewhere.

Columns and labels:
Staphylococcus aureus = settings: Concentration 20 uM; ASSAY_TEST Inhibition of Bacterial Growth; detection method Absorption (OD600); MEDIA CAMHB; plate type 384well; NBS; CORNING #3640; time 18 hr
Escherichia coli = settings: Concentration 20 uM; ASSAY_TEST Inhibition of Bacterial Growth; detection method Absorption (OD600); MEDIA CAMHB; plate type 384well; NBS; CORNING #3640; time 18 hr

SMILES	Inhibition (Staphylococcus aureus) [%]	Inhibition (Escherichia coli) [%]
COc1ccc(-c2nnc3ccc(-c4cccc(C(C)C)c4)cn23)cc1OC	5.54	12.18
CCOc1ccc(-c2nc(NC(=O)CS(=O)(=O)c3ccccc3)sc2C)cc1	3.82	-0.36
Cc1cc2nc(NC(=O)C(C)(C)C)nc(Cl)c2n1Cc1ccc(Cl)cc1	7.77	0.73
Cc1cc2ccccc2n1CC(=O)N1CC(C(=O)N2CCCCC2)Oc2ccccc21 (stereo unspecified)	16.51	10.52
O=C(NC1CC1)c1ccc(N2CCOc3ccc(Cl)cc32)s1	18.01	8.85
CC(C)(C)n1nc(Cc2cccc3ccccc23)c2c(N)ncnc21	2.05	-5.14
Cc1ccc(NC(=O)c2cc(S(=O)(=O)NC(C)(C)C)ccc2C)nc1	21	8.11
Cc1ccc2cc(C3NC(=O)c4ccccc4N3)c(Cl)nc2c1 (stereo unspecified)	11.87	10.17
CC(C(=O)N1CCCC1)N1CCN(S(=O)(=O)c2ccc(C(C)(C)C)cc2)CC1 (stereo unspecified)	8.1	-2.16
Cc1nn2c(O)c3c(nc2c1-c1ccc(F)cc1)CCCC3	17.1	16.25
CCc1ccc(C(NCc2nc(N)nc(N(C)C)n2)C(C)C)cc1 (stereo unspecified)	6.21	7.08
N#Cc1ccc(-c2cnc(N)c(-c3ccc(C(N)=O)cc3)n2)cc1	16.7	7.7
COc1ccccc1OCCCCn1c(C2CC2)nc2ccccc21	12.87	4.8
CS(=O)(=O)N1CCC(CCn2nc(Cc3cccc4ccccc34)c3c(N)ncnc32)CC1	11.8	-2.01
CC(=O)N(CCN(C(=O)c1ccc(F)cc1)c1ccccc1)c1ccccc1	12.64	5.32
Cc1noc(C)c1C(=O)N1CCCC(c2[nH]c3c(C)cccc3c2-c2ccncc2)C1 (stereo unspecified)	19.72	12.41
CC(C)(C)n1nc(Cc2ccc(F)c(Cl)c2)c2c(N)ncnc21	12.68	11.38
Cc1ccc2nc(C)c(-c3ccn(Cc4ccccc4)n3)n2c1	13.47	10.25
O=C(CN1CCOCC1)Nc1ccc2ncnc(Nc3ccc(OCc4cccc(F)c4)c(Cl)c3)c2c1	14.97	4.06

SMILES	Inhibition (Staphylococcus aureus) [%]	Inhibition (Escherichia coli) [%]
O=C(Nc1nc(-c2ccccn2)cs1)C1CC1c1ccccc1F (stereo unspecified)	16.77	3.89
O=C(Nc1c(O)cccc1-c1nc2c(C(=O)O)cccc2o1)c1cc(-c2ccccc2)on1	0.11	-12.15
Nc1ncc(-c2ccc(C(F)(F)F)nc2)cc1-c1ccc(C(F)(F)F)nc1	3.63	7.53
N#Cc1nc(-c2ccccc2F)oc1NCCc1ccccc1	7.55	2.58
CN(C)CCNC(=O)N1CCCN(c2ncnc3cc(-c4ccccc4)sc23)CC1	13.78	3.44
COc1ccc(Nc2ccccc2NC(=O)c2ccc(O)nc2)cc1	8.88	-4.3
Cl.O=C(Nc1ccc(N2CCNCC2)nc1)c1oc(-c2ccccc2)nc1C(F)(F)F	15.48	0.64
COc1ccc(C2(C(=O)Nc3ccc(Br)cc3)CCCC2)cc1	18.94	6.87
COc1ccc(C2CC(c3cccs3)=NN2C(=O)c2ccco2)cc1OC (stereo unspecified)	19.66	11.75
COc1cc(C2=NCCN2)ccc1-c1cn(-c2cccc(C3=NCCN3)c2)nn1	19.96	14.41
O=[N+]([O-])c1cn2c(n1)OC[C@@H](OCc1ccc(OC(F)(F)F)cc1)C2 [PRETOMANID]	14.36	4.79
CN1CCCN(C(c2ccccc2)c2ccc(Cl)cc2)CC1 (stereo unspecified) [HOMOCHLORCYCLIZINE]	14.31	4.77
O=C(c1ccc(F)cc1)N(CCNc1ccccc1)c1ccccc1	14.62	8.4
CCc1ccc(S(=O)(=O)Nc2cc(CN3CCN(CCC(C)C)CC3)ccc2C)cc1	21.02	13.04
CCc1ccc([C@@H]2C[C@H](C(F)(F)F)n3ncc(C(=O)NCc4ccc(OC)cc4)c3N2)cc1	5.55	-1.62
COc1cc(Br)cc2cc(C(=O)Nc3cccc(C(F)(F)F)c3)c(=O)oc12	7.48	1.89
Cc1cc(C(=O)Nc2ccc(-c3ccccc3)cc2)no1	16.2	12.13
COCC(C)NC(=O)CSc1ncnc2sc(-c3ccccc3)cc12 (stereo unspecified)	19.45	9.3
CNC(=O)c1nn(C)c2c1C(C)(C)Cc1cnc(Nc3ccc(N4CCN(C)CC4)cc3)nc1-2 [MILCICLIB]	15.75	10.4
